Laboratory results reported in PubChem BioAssay AID686922 (National Center for Advancing Translational Sciences (NCATS), 2013).
Inconclusive results are not listed. A number with no mark means an inactive call. The source made the active and inactive calls. Calls come from the whole dose curve; as a rule, active = well fitted inhibition curve with a large enough effect; inconclusive = small, poorly fitted or top-dose-only effect; inactive = no such curve, though single readings can be large or run the other way.

Assay: qHTS screen for inhibitors of ELG1-dependent DNA repair in human embryonic kidney (HEK293T) cells expressing luciferase-tagged ELG1: MMS Viability Assay for probe SAR
Conditions: HEK293T ELG1-luc + MMS viability, CellTiter-Glo, 16 h; series mostly up to 46.1 µM; activity change, negative = lower viability: at the top concentration
Text: Cancer cells divide rapidly compared to normal cells in the body. During cell division, cancer cells need to duplicate their genome by DNA replication. The failure of genome duplication leads to cancer cells' death. Therefore, inhibitors of DNA replication could specifically kill cancer cells. Based on this concept, many chemotherapeutic agents were developed and have been used to treat cancer patients. However, there are a limited number of agents available in the clinical setting, and some of those that do exist have low efficacy and severe side effects. Therefore, if we can find the compounds that effectively block DNA replication either by directly damaging DNA or by inhibiting other cellular mechanisms, the options for cancer treatment will be broadened. With this in mind, we developed a quantitative high-throughput ELG1-luciferase reporter gene assay. Small molecules that specifically block ELG1 function in response to DNA damage can be identified by monitoring the suppression of luciferase activity. Since ELG1 defines a pathway for repairing DNA damage, agents blocking ELG1 function can be used to sensitize cancer cells to chemotherapeutic agents whose mechanism of action involves the induction of DNA damage. Cytotoxicity of the active compounds in the ELG1 qHTS assay with MMS stimulation (AID 493125) was assessed using the CellTiter-Glo Luminescent Cell Viability Assay kit (Promega, USA). CellTiter-Glo measures the intracellular ATP present in metabolically active cells using Ultra-Glo as the luciferase to detect ATP levels. In brief, the luciferase in the buffer catalyzes the oxidation of luciferin to oxyluciferin and light which is dependent on ATP. […] DMSO and wells with media alone were used as positive and negative controls, respectively. Inactivity to this assay is the desirable outcome. NIH Molecular Libraries Probe Production Network [MLPCN] NIH Chemical Genomics Center [NCGC] MLPCN Grant: R03 MH092164 Assay Provider: Kyungjae Myung, NHGRI, NIH
ELG1-luc HEK293T cells will be seeded in 1536-well plates at a density of 2,000 cells/well. Approximately 5 hours after plating, compounds will be added to the plate by pin tool transfer and MMS will be added by FRD dispenser (final concentration of MMS = 10 µM). 16 hours following the addition of the compounds, cell viability will be measured using CellTiter Glo.

Structure (SMILES) | activity change, negative = lower viability [%] | Potency
Fc1cc(Nc2nc(-c3ccncc3)nc3ccccc23)ccc1-c1cncnc1 | 13.8 | –
COc1cc(Nc2nc(-c3ccncc3)nc3ccccc23)ccc1NS(C)(=O)=O | -4.62 | –
Fc1cc(Nc2nc(-c3ccncc3)nc3ccccc23)ccc1-c1cccc(C(F)(F)F)c1 | – | 20.9 µM (active)
COc1ccc(-n2c(C)c(C(C)=O)c3cc(O)ccc32)cc1 | 12.3 | –
Cc1cnccc1-c1nc(Nc2ccc(F)c(F)c2)c2ccccc2n1 | -5.06 | –
O=[N+]([O-])c1ccc(-c2nc(Nc3ccc(F)c(F)c3)c3ccccc3n2)cc1 | -10.1 | –
Fc1ccc(Nc2cc(-c3ccccc3)nc(-c3ccncc3)n2)cc1F | -28.5 | –
COc1ccc(-c2nc(Nc3ccc(F)c(F)c3)c3ccccc3n2)cc1 | -27.9 | –
